Data taken from the OligoGym collection.

target: SSX3; test: pooled miR-30 sensor sort-seq; sequence = guide strand; details: shRNA
Further: reference of the scale not given here.

Sequence	sensor-assay potency score (higher = more potent)
TATCATGTTAATCTTCTCAGAG	-0.0343
TTTGTATCTTCTCTGGTATTTG	-1.22
TAACAGAATGACACACTTCAAG	-1.11
ATATCATGTTAATCTTCTCAGA	-1.24
CATCTGAGGACGTTGAACCTGA	-0.724
TTGTATCTTCTCTGGTATTTGA	-1.1

target: SSX4B; test: as above; details: shRNA

Sequence	sensor-assay potency score (higher = more potent)
AACCATTTTCTTCCTCTGCTGG	-0.606
TGTCTTGTTAATCTTCTCCAAG	-1.4
TTTAGCTTCATATACACATAGA	-0.61
TTCATAAACCACCAGCTGCTTT	-1.07
TTGTTAATCTTCTCCAAGGTAC	-0.679
TTAATCTTCTCCAAGGTACTTG	0.0289
TTAGTCATGACCTCATAGTTTA	-0.622
ATTCCTGTGGTTTCGATCGTTA	-0.284
TAATCTTCTCCAAGGTACTTGG	-0.322
TGATATTTGAGCATCATCCCTG	0.125
TTTAGTCATGACCTCATAGTTT	-0.792
TCTCTGATATTTGAGCATCATC	-2.01

target: SSX5; test: as above; details: shRNA

Sequence	sensor-assay potency score (higher = more potent)
TGCTTTTGCATCTTCTCTGGTA	-0.325
TTGTTAACCTTCTCAGAGGTAT	-0.473
TTCTCTCACGCACTCTGTGGGT	-1.32
TTCTCGGGCGTGATCTTCGGGA	-0.793
TTGCTCATCAGTGAAAACGCTA	-0.328
TTTGAGAACCAACCCTAGGTCT	-0.607
TACACAAACTGAAATATGCATT	-0.947
TGGTATTTGAGAACCAACCCTA	-0.335
TTGCTTTCTCTCACGCACTCTG	0.108
TTCATAAATCACCAGTTGCTTT	-1.18
AACAGAAACACTAACATCGAAC	-0.742
TTTCTCTCACGCACTCTGTGGG	-0.559

target: ST6GAL2; test: as above; details: shRNA

Sequence	sensor-assay potency score (higher = more potent)
TTTGGTTGAATCTTCTCTTTAG	-0.877
AAAGTAGTCGTCATCCTCCGGG	0.386
TGCGTCGTAGTACAGCTCGTGG	-0.842
TAAGATTTGCGGAATATGGGGC	0.141
TTTATGTTCAAACCCATCTTGG	-0.693
TTGAATCTTCTCTTTAGTGTTC	0.135
TTGGTTGAATCTTCTCTTTAGT	-0.57
AAGTAGTCGTCATCCTCCGGGT	-0.429
TTCTCTTTAGTGTTCTCCTGGA	0.105
TTTATTCCCAACATCTTTCTCA	0.384
